Data as given in the supplement of paper PMC10849652.
About 7,900 targets were measured; listed, in parts, are those with a hit and a random draw of the rest. About 0.6% of all pairs of compound and target were hits.

Columns and labels:
Assay in all cases: log2 fold change, soluble protein after heating vs DMSO (PISA); higher = thermal stabilisation; K562 cells, 10 uM, 30 min; active = over 0.2 and 3.5 SD of the protein, either way, in both replicates (recomputed)
[1] = target: ZC3H8 (UniProt Q8N5P1)
Chain of ZC3H8 (Q8N5P1 whole entry, looked up): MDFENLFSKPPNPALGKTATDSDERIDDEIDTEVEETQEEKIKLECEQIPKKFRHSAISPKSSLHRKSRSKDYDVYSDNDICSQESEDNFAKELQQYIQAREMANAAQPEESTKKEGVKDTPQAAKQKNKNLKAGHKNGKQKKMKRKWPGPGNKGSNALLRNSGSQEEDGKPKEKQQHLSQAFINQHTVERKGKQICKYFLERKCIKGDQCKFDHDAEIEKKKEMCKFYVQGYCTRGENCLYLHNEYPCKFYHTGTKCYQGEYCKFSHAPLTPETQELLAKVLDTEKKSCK
In short: (§1)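 For each measurement, 10 μM compound was applied for 30 min to K562 cells at 2×10^6 cells/mL. Aliquots were heated for 3 min across 48°C-58°C, pooled, and extracted in PBS with 0.5% NP-40 at 4°C; the supernatant after 21,000xg for 90 min was soluble protein. This was quantified by TMTpro 16plex LC-MS/MS with channel sums equalised, and thermal stability was reported relative to control samples from duplicates, on a log2 fold-change scale.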

[2] = target: ZC3HC1 (UniProt Q86WB0)
In short: as §1

[3] = target: ZCCHC9 (UniProt Q8N567)
In short: as §1

[4] = target: ZDHHC17 (UniProt Q8IUH5)
Chain of ZDHHC17 (Q8IUH5 whole entry, looked up): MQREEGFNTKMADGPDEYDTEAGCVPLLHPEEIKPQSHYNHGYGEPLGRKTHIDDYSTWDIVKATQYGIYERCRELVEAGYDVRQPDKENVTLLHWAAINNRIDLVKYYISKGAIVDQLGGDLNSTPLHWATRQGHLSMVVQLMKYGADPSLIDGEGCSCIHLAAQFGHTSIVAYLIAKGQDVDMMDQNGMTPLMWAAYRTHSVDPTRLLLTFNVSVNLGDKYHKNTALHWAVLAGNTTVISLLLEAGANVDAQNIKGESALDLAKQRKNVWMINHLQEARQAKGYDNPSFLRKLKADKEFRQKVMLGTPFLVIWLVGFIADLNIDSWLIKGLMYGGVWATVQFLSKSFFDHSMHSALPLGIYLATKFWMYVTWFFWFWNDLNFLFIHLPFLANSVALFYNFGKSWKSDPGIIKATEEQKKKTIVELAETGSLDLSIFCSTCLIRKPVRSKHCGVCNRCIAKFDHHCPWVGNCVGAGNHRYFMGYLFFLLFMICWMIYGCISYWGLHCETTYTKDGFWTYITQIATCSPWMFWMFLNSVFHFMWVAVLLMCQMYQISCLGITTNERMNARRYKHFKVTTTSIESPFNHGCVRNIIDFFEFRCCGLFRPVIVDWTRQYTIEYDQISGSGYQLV
In short: as §1

[5] = target: ZDHHC20 (UniProt Q5W0Z9)
Chain of ZDHHC20 (Q5W0Z9 whole entry, looked up): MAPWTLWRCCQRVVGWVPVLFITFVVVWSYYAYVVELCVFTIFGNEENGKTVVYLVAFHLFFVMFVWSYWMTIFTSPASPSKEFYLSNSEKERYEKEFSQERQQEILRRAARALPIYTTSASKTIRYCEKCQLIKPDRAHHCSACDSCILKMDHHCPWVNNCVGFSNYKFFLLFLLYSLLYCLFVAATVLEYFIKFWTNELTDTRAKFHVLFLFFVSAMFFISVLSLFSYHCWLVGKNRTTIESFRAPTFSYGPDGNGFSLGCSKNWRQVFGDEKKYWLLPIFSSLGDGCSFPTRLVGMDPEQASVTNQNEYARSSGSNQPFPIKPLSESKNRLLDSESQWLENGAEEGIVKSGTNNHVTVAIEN
In short: as §1

[6] = target: ZDHHC5 (UniProt Q9C0B5)
In short: as §1

[7] = target: ZDHHC7 isoform 2 (UniProt Q9NXF8)
Chain of ZDHHC7 isoform 2 (Q9NXF8 whole entry, looked up, canonical isoform): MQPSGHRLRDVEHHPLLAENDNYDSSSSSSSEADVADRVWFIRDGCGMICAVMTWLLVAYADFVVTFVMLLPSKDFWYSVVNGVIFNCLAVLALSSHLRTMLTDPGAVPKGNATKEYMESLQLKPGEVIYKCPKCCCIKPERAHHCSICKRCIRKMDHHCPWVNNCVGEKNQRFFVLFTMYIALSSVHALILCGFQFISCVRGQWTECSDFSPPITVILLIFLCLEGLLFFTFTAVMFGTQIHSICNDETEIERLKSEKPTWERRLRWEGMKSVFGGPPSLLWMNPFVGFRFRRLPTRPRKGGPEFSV
In short: as §1

[8] = target: ZDHHC8 isoform 3 (UniProt Q9ULC8)
In short: as §1

[9] = target: ZEB2 (UniProt O60315)
In short: as §1

[10] = target: ZER1 (UniProt Q7Z7L7)
Chain of ZER1 (Q7Z7L7 whole entry, looked up): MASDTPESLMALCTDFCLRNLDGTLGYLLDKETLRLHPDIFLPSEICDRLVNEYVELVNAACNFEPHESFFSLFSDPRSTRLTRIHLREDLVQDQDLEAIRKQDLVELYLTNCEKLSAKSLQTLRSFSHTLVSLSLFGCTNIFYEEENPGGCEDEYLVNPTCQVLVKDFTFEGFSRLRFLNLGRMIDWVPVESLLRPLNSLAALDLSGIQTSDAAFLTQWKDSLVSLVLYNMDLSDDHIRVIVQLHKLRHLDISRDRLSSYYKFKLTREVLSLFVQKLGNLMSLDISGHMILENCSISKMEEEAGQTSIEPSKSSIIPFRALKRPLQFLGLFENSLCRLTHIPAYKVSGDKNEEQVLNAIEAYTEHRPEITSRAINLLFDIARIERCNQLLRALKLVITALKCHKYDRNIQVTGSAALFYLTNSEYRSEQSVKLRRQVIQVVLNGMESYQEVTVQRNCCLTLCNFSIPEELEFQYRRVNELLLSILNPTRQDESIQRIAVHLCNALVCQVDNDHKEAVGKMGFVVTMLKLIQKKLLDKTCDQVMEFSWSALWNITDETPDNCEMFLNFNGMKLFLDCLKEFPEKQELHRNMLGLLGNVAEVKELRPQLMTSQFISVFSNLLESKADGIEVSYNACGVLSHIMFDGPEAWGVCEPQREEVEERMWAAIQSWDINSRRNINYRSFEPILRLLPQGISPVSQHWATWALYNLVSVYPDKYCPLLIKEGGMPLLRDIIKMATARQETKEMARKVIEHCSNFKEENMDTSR
In short: as §1

[11] = target: ZFAND5 (UniProt O76080)
Chain of ZFAND5 (O76080 whole entry, looked up): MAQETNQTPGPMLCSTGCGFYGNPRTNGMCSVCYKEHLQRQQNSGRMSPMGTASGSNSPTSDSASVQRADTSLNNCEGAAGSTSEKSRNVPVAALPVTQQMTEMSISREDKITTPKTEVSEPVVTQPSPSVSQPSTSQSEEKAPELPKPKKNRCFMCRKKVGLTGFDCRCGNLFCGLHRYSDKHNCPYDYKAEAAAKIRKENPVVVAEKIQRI
In short: as §1

[12] = target: ZFAND6 (UniProt Q6FIF0)
In short: as §1

[13] = target: ZFP91 (UniProt Q96JP5)
Chain of ZFP91 (Q96JP5 whole entry, looked up): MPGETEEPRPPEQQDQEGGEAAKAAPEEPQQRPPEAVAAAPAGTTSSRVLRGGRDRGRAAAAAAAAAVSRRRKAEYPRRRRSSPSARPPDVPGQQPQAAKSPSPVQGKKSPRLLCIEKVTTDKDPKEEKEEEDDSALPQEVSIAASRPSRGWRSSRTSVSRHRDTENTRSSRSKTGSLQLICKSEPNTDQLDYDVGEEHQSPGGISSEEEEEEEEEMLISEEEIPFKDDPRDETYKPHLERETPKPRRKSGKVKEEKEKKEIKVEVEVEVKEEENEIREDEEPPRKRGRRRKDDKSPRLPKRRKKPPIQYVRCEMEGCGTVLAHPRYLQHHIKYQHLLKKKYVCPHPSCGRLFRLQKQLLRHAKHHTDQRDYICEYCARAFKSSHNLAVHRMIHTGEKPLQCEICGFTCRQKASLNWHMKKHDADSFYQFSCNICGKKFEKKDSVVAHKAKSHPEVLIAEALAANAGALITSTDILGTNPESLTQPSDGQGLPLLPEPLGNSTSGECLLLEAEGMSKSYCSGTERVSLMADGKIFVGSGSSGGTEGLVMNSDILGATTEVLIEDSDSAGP
In short: as §1

[14] = target: ZFPL1 (UniProt O95159)
Chain of ZFPL1 (O95159 whole entry, looked up): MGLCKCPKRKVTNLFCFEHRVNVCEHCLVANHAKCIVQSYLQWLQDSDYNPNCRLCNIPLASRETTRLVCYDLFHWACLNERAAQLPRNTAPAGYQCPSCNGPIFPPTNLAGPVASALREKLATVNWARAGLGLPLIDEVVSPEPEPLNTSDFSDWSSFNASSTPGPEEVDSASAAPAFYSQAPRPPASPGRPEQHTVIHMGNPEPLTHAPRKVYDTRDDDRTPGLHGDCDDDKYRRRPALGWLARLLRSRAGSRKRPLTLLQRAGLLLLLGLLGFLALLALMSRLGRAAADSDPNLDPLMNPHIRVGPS
In short: as §1

[15] = target: ZMAT2 (UniProt Q96NC0)
In short: as §1

[16] = target: ZMYM1 (UniProt Q5SVZ6)
In short: as §1

[17] = target: ZMYM3 (UniProt Q14202)
Chain of ZMYM3 (Q14202 whole entry, looked up): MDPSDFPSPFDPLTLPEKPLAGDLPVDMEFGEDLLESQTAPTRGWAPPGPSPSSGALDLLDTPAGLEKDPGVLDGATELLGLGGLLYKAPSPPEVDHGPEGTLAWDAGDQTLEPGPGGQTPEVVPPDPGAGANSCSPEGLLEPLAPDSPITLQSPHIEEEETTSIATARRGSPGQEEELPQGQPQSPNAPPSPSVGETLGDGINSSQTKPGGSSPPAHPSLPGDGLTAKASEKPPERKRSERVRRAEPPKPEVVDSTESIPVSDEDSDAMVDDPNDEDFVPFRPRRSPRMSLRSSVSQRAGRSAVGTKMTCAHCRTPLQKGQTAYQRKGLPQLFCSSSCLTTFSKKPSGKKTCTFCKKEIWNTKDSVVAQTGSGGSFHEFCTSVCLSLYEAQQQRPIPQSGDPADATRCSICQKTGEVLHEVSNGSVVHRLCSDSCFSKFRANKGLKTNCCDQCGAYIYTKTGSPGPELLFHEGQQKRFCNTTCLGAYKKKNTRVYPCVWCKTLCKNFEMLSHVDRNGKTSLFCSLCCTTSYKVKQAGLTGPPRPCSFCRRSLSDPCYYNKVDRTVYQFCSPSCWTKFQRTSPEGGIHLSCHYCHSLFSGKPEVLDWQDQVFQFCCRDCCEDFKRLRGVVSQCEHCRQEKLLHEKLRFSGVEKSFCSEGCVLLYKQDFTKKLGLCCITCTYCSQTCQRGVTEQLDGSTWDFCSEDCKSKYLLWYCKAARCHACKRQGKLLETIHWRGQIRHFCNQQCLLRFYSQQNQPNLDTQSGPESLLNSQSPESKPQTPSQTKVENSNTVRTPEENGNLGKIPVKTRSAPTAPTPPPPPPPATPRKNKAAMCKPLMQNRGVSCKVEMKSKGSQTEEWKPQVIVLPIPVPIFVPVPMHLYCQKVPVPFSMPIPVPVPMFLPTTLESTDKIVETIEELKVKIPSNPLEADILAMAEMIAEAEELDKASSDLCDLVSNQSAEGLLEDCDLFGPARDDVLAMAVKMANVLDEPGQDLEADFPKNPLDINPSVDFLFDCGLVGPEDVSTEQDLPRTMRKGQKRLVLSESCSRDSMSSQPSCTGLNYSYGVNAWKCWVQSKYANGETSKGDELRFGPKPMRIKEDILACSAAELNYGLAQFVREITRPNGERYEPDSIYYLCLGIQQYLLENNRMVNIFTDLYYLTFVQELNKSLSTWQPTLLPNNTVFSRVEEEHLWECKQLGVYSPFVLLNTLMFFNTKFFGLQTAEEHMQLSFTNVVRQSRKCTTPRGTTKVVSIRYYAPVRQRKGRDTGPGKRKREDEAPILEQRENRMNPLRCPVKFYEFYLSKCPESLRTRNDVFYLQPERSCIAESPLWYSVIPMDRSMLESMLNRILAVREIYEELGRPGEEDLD
In short: as §1

[18] = target: ZNF143 (UniProt P52747)
In short: as §1

[19] = target: ZDHHC6 (UniProt Q9H6R6)
In short: as §1

Measured: log2 fold change

COc1ccc(Cn2ccc3ccc(C(=O)NO)cc32)cc1
active: [15] 0.378
inactive: [1] -0.128 | [2] 0.13 | [3] -0.05 | [4] 0.137 | [5] -0.034 | [6] -0.01 | [7] -0.022 | [8] 0.07 | [9] -0.078 | [10] -0.236 | [11] -0.032 | [12] 0.066 | [13] -0.076 | [14] 0.074 | [16] -0.056 | [17] 0 | [18] -0.035

Cc1nc(Nc2n[nH]c3c2CN(C(=O)N[C@H](CN(C)C)c2ccccc2)C3(C)C)c2sccc2n1
inactive: [1] 0.081 | [2] -0.103 | [3] 0.159 | [4] -0.012 | [5] -0.02 | [6] -0.037 | [7] 0.046 | [8] 0.013 | [9] -0.149 | [10] -0.141 | [11] 0.038 | [12] 0.028 | [13] -0.059 | [14] -0.034 | [15] 0.07 | [16] -0.063 | [17] -0.01 | [18] -0.047

Cn1cc(-c2ccc3nnc(C(F)(F)c4ccc5ncccc5c4)n3n2)cn1
inactive: [1] -0.056 | [2] 0.038 | [3] -0.081 | [4] -0.029 | [5] 0.048 | [6] -0.009 | [7] 0.091 | [9] -0.135 | [10] -0.024 | [11] -0.036 | [12] -0.009 | [13] -0.073 | [14] -0.03 | [15] -0.051 | [16] 0.05 | [18] 0.041
active: [17] -0.246

CC(C)N(C[C@H]1O[C@@H](n2cnc3c(N)ncnc32)[C@H](O)[C@@H]1O)[C@H]1C[C@@H](CCc2nc3cc(C(C)(C)C)ccc3[nH]2)C1 [pinometostat]
inactive: [1] 0.017 | [2] -0.005 | [3] 0.187 | [4] 0.053 | [5] 0.025 | [6] -0.02 | [7] -0.024 | [8] 0.026 | [9] 0.06 | [10] 0.098 | [11] -0.047 | [12] -0.048 | [13] 0.136 | [14] -0.11 | [15] -0.037 | [16] 0.001 | [17] -0.011 | [18] 0.014

CS(=O)(=O)N1CCN(Cc2cc3nc(-c4cccc5[nH]ncc45)nc(N4CCOCC4)c3s2)CC1 [pictilisib]
inactive: [1] -0.007 | [2] -0.003 | [3] -0.004 | [4] 0.021 | [5] 0.066 | [6] 0.047 | [19] -0.044 | [7] 0.089 | [10] 0.085 | [11] 0.007 | [12] 0.063 | [13] -0.07 | [14] 0.173 | [15] 0.01 | [16] -0.018 | [17] -0.022 | [18] -0.06

CCn1cc(-c2ccnc3[nH]c(-c4cccc(CN(C)C)c4)cc23)c(-c2ccc(NC(=O)N(C)C)cc2)n1
inactive: [1] 0.092 | [2] -0.125 | [3] 0.201 | [4] -0.018 | [5] -0.016 | [6] -0.002 | [19] -0.292 | [7] -0.363 | [10] -0.16 | [11] -0.017 | [12] -0.009 | [13] 0.07 | [14] 0.032 | [15] 0.022 | [16] 0.141 | [17] 0.018 | [18] -0.102

O=C(Nc1nc2ccccc2n1CCN1CCOCC1)c1cccc([N+](=O)[O-])c1 [IRAK-1-4 Inhibitor I]
inactive: [1] -0.098 | [2] -0.017 | [3] -0.085 | [4] -0.008 | [5] -0.044 | [6] -0.043 | [7] 0 | [8] -0.049 | [9] 0.02 | [10] 0.025 | [11] 0.057 | [12] 0.032 | [13] -0.134 | [14] 0.021 | [15] 0.11 | [16] 0.006 | [17] 0.057 | [18] 0.108

CN1CCc2c(c3ccccc3n2Cc2ccc(C(=O)NO)cc2)C1 [Tubastatin A]
active: [11] 0.285
inactive: [1] -0.034 | [2] 0.07 | [3] 0.103 | [4] -0.012 | [5] 0.02 | [6] 0.051 | [7] -0.003 | [8] 0.058 | [9] 0.181 | [10] 0.048 | [12] 0.144 | [13] 0.077 | [14] -0.025 | [15] 0.057 | [16] 0.071 | [17] -0.028 | [18] -0.031
